{
  "source": "PubChem BioAssay",
  "note": "Values without a mark were called inactive. The rule behind the calls is not given here.",
  "data": [
    {"target": "Pantothenate synthetase (Mycobacterium tuberculosis (strain ATCC 25618 / H37Rv)) (UniProt P9WIL5)", "sequence (P9WIL5 whole entry, looked up)": "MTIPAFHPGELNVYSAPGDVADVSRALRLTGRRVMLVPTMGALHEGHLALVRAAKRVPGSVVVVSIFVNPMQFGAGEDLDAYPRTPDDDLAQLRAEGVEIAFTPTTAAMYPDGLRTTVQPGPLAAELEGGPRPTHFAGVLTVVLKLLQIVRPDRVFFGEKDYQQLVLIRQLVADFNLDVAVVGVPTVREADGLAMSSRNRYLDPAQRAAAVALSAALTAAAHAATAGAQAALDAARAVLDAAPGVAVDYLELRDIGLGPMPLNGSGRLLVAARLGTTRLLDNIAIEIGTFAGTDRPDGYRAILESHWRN", "experiment": "Recombinant Mtb pantothenate synthetase (PanC) inhibitors, coupled enzyme, confirmatory (AID 375);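 note: 0% = full reaction with vehicle and 100% = no enzyme background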", "details": "coupled enzyme assay; at 10 µM, stronger effect = higher value", "units": {"inhibition": "%"}, "values": [
      {"smiles": "CC(C(=O)N1c2ccc(F)cc2CCC1C)N1C(=O)c2ccccc2C1=O", "note": "(stereo unspecified)", "inhibition": 5},
      {"smiles": "Cc1cccc(NC(=O)COc2ccc(Br)cc2)n1", "inhibition": 0},
      {"smiles": "O=C(c1ccc(S(=O)(=O)N2CCC(c3nc4ccccc4s3)CC2)cc1)N1CCOCC1", "inhibition": 0},
      {"smiles": "O=c1c2c3c(sc2nc2sc(C4CC4)nn12)CCCC3", "inhibition": 0},
      {"smiles": "COc1cc([C@@H]2[C@H]3CN(C)CC=C3C(C#N)=C(N)C2(C#N)C#N)cc2c1OCO2", "inhibition": 0},
      {"smiles": "Cn1cc(Cl)c(C(=O)NC2CCCC2)n1", "inhibition": 6},
      {"smiles": "O=C(NCc1cccnc1)c1cccc(C(F)(F)F)c1", "inhibition": 1},
      {"smiles": "CN(Cc1ccccc1)Cc1nc2c(c(=O)n(C)c(=O)n2C)n1Cc1ccc(Cl)cc1", "inhibition": 0},
      {"smiles": "CN(C)C(=O)CSc1nnc2sc3ccccc3n12", "inhibition": 0},
      {"smiles": "CCOc1ccc(C2/C(=C(/O)c3ccc(OC)cc3)C(=O)C(=O)N2c2cc(C)on2)cc1OC", "note": "(stereo unspecified)", "inhibition": 0},
      {"smiles": "O=C(c1ccc(Cl)cc1)N1CCCCC(Sc2nnc(-c3ccc4c(c3)OCO4)o2)C1=O", "note": "(stereo unspecified)", "inhibition": 3},
      {"smiles": "CCCC(=O)C1=C(N(C)c2ccccc2)CC(C)(C)C(C(=O)OC)C1=O", "note": "(stereo unspecified)", "inhibition": 1},
      {"smiles": "O=C(NCC(c1cccnc1)N1CCN(c2ccc(F)cc2)CC1)OCc1ccccc1", "note": "(stereo unspecified)", "inhibition": 0},
      {"smiles": "CCCOc1ccc(NC2=CC(=O)CC(C)(C)C2)cc1", "inhibition": 0},
      {"smiles": "COCCn1c(NCc2ccc(C)cc2)nc2c1c(=O)[nH]c(=O)n2C", "inhibition": 10},
      {"smiles": "c1ccc(-c2nn3nnnc3c3ccccc23)cc1", "inhibition": 4},
      {"smiles": "COc1ccccc1-n1cnnc1SCC(=O)c1ccc[nH]1", "inhibition": 3},
      {"smiles": "COc1ccc(OCC(=O)Nc2cccc3ncccc23)cc1", "inhibition": 2},
      {"smiles": "CS(=O)(=O)Nc1ccc(C(=O)NCc2ccco2)cc1", "inhibition": 0},
      {"smiles": "CCOC(=O)N1CCN(c2c(N3CCN(c4ccccn4)CC3)c(=O)c2=O)CC1", "inhibition": 0},
      {"smiles": "Nc1nc2ccccc2n1C(=O)CCc1ccccc1", "inhibition": 0}
    ]}
  ]
}
